Reference: the supplement of paper PMC6555819

Tested on: PPARa:RXRa (NR concentration 270 nM, RXRa partner concentration 90 nM)
Assay: PBM binding z-score (relative to random genomic background probes); higher = stronger binding; sequences stand for … in GC…GCGATTGACAGCGTAGAATGAAGG
Outline: (§1)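 Antibodies against each partner of ligand-free nuclear receptor dimers (one per run) detected binding on custom Agilent 4×180K protein-binding microarrays after 1 h incubation. The double-stranded probes had 34-nt variable regions carrying direct-repeat seeds, single-nucleotide variants, half-site ablations and random human genomic background sequences. Binding z-scores, from regression-normalized fluorescence, use the random background probes as reference.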

| Sequence | PBM binding z-score |
| --- | --- |
| ATCTCTAGGTAAGACTCAGTTCATTGAAGAACGC | 0.841 |
| CCTTACGGGTGAAGGTTATAGCACGGGTGGTACG | 1.61 |
| ACCTCTAGGTAAAAGTTCAGTGAATCCCGAGGAT | 3.58 |
| CGTCAAAGTTCAACTAAGGTGACGTAAAGCACGC | 5.05 |
| CATACTGGGCCATCAGGTCATTGATATCAACGTT | 2.86 |
| CCGACTGGGGCATAAGGTTACAATAAGCCAGCCC | 1.9 |
| CGAACTAGGTCAGAACAGGACAGTGCAGGATGAT | 3.08 |
| CAAACTTGGTCAAAGGTCAAAGTCGAGCCAACCA | 6.84 |
| TCATATAGGCAAATGCTAGGTGAAAGTCCGATCT | 0.735 |
| ATCTCTATGTAAAGATAGTTCAGTGAATGCAAAT | 0.222 |
| GTACCAAGGAGAATAGGTCGTTGATGAGTAGGCG | 0.108 |
| TATACAGGGCCAAAGGCCAGAGTACGAATGTCGA | 1.38 |
| GCTGCTAGGTCAGGTTGCTCAGCTAACGGGTACG | 1.3 |
| AGTCAAAGTTCAGGGCGAGGTAACGTAAAGCACG | 3.75 |
| ACCTACGGGTCAACGAGGTTATAGCACGCGTATA | 5.36 |
| TCTGCTAAGTCAGTTGGTCAGCTAACGAGCTGCC | -0.235 |
| TATCCTAGGTCATGGGCCAGTATACCACGCGAAC | 4.57 |

Tested on: PPARg:RXRa (NR concentration 180 nM, RXRa partner concentration 90 nM)
Assay: as above
Outline: as §1

| Sequence | PBM binding z-score |
| --- | --- |
| TCATCTAGGTAATACAGGTGAAAGTCGGCATCTA | 1.29 |
| CGTCCAAGGTCAGAAGGTCAGTGAAAGCGACGTG | 3.62 |
| CATACAGGGTCAGCTAAGCCAGAGTAGGGACGGC | 3.57 |
| TATACAGGGTCAGAGGCCAGAGTACGAATGTCGA | 5.34 |
| GGATCGAGGGCATTCGAGTTGATAGCATGGCGAT | 0.73 |
| ACTAGTTGGTCAGCTGTGGTCACACACAATTCGG | 0.536 |
| TCGAGTAGGTTAGGGGCACTCAGAATGGCGTCGA | 0.844 |
| CCTAGAAGGCCAATCTGGGTCACTCAAGGCTTGA | 2.93 |
| ACTTACGAGTCAACGAGGTTATAGCACGCGTATA | 0.967 |
| TAGCCTAGGTCATGGGCTAGTATACCACGCGAAC | 3.61 |
| TCTGCTAGGTCAACGATGGTCATCTAATCTGCTA | 2.78 |
| TCTATTAGCTGATTAGGGCAACCGAAACAGCGGA | -0.00749 |
| CTCGAAAGGTGGGTTGAGGTGAGTATACGGATAA | 0.158 |
| CGTCCAAGGTCATAGGAAGTCAGTGAAGACAGAT | 4.4 |
| ATCTATAGGTAACAAGTTCAGTGAAAGAGAGGAC | 1.46 |
| TCGTGTAGATCAAGCAGGTTAAGAAAGCCTGAGT | -0.429 |
| CCTGGGAGGACAACAGGAGGTCAGAGCTGCCAGA | 0.479 |
| AGAATGAGGGTATACGTAGATCAGGGAAGAAAGT | 0.755 |
| AATACAGGGTCACTAGGCTAGAGTAGGTACGAAT | 7.63 |
| TCGAGTAGGTTACTAATGGGGCATTCAGCTTTCT | -0.149 |

| Sequence | PBM binding z-score |
| --- | --- |
| GTACCAACGTGAATAGGTCGTTGATGAGTAGGCG | 0.588 |
| CCTACTGGGCCATCAGGTTATTGATATCAACGTT | 1.23 |
| ATCTCTAGGTAAGACTCAGTTCATTGAAGAACGC | 0.175 |
| CCTTACGGGTGAAGGTTATAGCACGGGTGGTACG | 1.09 |
| ACCTCTAGGTAAAAGTTCAGTGAATCCCGAGGAT | 7.09 |
| CGTCAAAGTTCAACTAAGGTGACGTAAAGCACGC | 5.01 |
| CATACTGGGCCATCAGGTCATTGATATCAACGTT | 2.91 |
| CCGACTGGGGCATAAGGTTACAATAAGCCAGCCC | 2.58 |
| CGAACTAGGTCAGAACAGGACAGTGCAGGATGAT | 5.1 |
| CAAACTTGGTCAAAGGTCAAAGTCGAGCCAACCA | 11.5 |
| TCATATAGGCAAATGCTAGGTGAAAGTCCGATCT | 0.411 |
| ATCTCTATGTAAAGATAGTTCAGTGAATGCAAAT | 0.759 |
| GTACCAAGGAGAATAGGTCGTTGATGAGTAGGCG | 0.546 |
| TATACAGGGCCAAAGGCCAGAGTACGAATGTCGA | 4.12 |
| GCTGCTAGGTCAGGTTGCTCAGCTAACGGGTACG | 0.32 |
| AGTCAAAGTTCAGGGCGAGGTAACGTAAAGCACG | 5.2 |
| ACCTACGGGTCAACGAGGTTATAGCACGCGTATA | 4.44 |
| TCTGCTAAGTCAGTTGGTCAGCTAACGAGCTGCC | -1.04 |
| TATCCTAGGTCATGGGCCAGTATACCACGCGAAC | 5.5 |

Tested on: PPARg:RXRa 270nM:90nM, anti-RXR (NR concentration 270 nM, RXRa partner concentration 90 nM)
Assay: as above
Outline: as §1

| Sequence | PBM binding z-score |
| --- | --- |
| TCATCTAGGTAATACAGGTGAAAGTCGGCATCTA | 2.5 |
| CGTCCAAGGTCAGAAGGTCAGTGAAAGCGACGTG | 4.51 |
| CATACAGGGTCAGCTAAGCCAGAGTAGGGACGGC | 2.87 |
| TATACAGGGTCAGAGGCCAGAGTACGAATGTCGA | 5.19 |
| GGATCGAGGGCATTCGAGTTGATAGCATGGCGAT | 0.681 |
| ACTAGTTGGTCAGCTGTGGTCACACACAATTCGG | 0.0705 |
| TCGAGTAGGTTAGGGGCACTCAGAATGGCGTCGA | 1.91 |
| CCTAGAAGGCCAATCTGGGTCACTCAAGGCTTGA | 2.57 |
| ACTTACGAGTCAACGAGGTTATAGCACGCGTATA | 0.553 |
| TAGCCTAGGTCATGGGCTAGTATACCACGCGAAC | 3.3 |
| TCTGCTAGGTCAACGATGGTCATCTAATCTGCTA | 3.34 |
| TCTATTAGCTGATTAGGGCAACCGAAACAGCGGA | 1.41 |
| CTCGAAAGGTGGGTTGAGGTGAGTATACGGATAA | 0.31 |
| CGTCCAAGGTCATAGGAAGTCAGTGAAGACAGAT | 4.99 |
| ATCTATAGGTAACAAGTTCAGTGAAAGAGAGGAC | 1.66 |
| TCGTGTAGATCAAGCAGGTTAAGAAAGCCTGAGT | 0.747 |
| CCTGGGAGGACAACAGGAGGTCAGAGCTGCCAGA | 0.597 |
| AGAATGAGGGTATACGTAGATCAGGGAAGAAAGT | 0.72 |
| AATACAGGGTCACTAGGCTAGAGTAGGTACGAAT | 6.19 |
| TCGAGTAGGTTACTAATGGGGCATTCAGCTTTCT | 0.701 |

| Sequence | PBM binding z-score |
| --- | --- |
| GTACCAACGTGAATAGGTCGTTGATGAGTAGGCG | -0.017 |
| CCTACTGGGCCATCAGGTTATTGATATCAACGTT | 1.98 |
| ATCTCTAGGTAAGACTCAGTTCATTGAAGAACGC | 0.381 |
| CCTTACGGGTGAAGGTTATAGCACGGGTGGTACG | 1.51 |
| ACCTCTAGGTAAAAGTTCAGTGAATCCCGAGGAT | 7.47 |
| CGTCAAAGTTCAACTAAGGTGACGTAAAGCACGC | 5.86 |
| CATACTGGGCCATCAGGTCATTGATATCAACGTT | 3.57 |
| CCGACTGGGGCATAAGGTTACAATAAGCCAGCCC | 3.36 |
| CGAACTAGGTCAGAACAGGACAGTGCAGGATGAT | 4.39 |
| CAAACTTGGTCAAAGGTCAAAGTCGAGCCAACCA | 10 |
| TCATATAGGCAAATGCTAGGTGAAAGTCCGATCT | 1.55 |
| ATCTCTATGTAAAGATAGTTCAGTGAATGCAAAT | 0.0606 |
| GTACCAAGGAGAATAGGTCGTTGATGAGTAGGCG | 0.112 |
| TATACAGGGCCAAAGGCCAGAGTACGAATGTCGA | 4.61 |
| GCTGCTAGGTCAGGTTGCTCAGCTAACGGGTACG | 1.06 |
| AGTCAAAGTTCAGGGCGAGGTAACGTAAAGCACG | 5.24 |
| ACCTACGGGTCAACGAGGTTATAGCACGCGTATA | 4.86 |
| TCTGCTAAGTCAGTTGGTCAGCTAACGAGCTGCC | 0.263 |
| TATCCTAGGTCATGGGCCAGTATACCACGCGAAC | 5.51 |
